From PubChem BioAssay (NCI)
This is part of a sample that, as a whole, favours compounds with a hit. Of some 83,000 tested, about 20% had one in any assay.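 Plates (96-well) were seeded with cells, treated with compound at one concentration, and incubated for 48 hours before percent growth was determined.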 The source made the active and inactive calls. Rule for the calls: active = growth percent below 10; inactive = the rest.

Experiments:
Test in all cases: NCI-60 one-dose screen, 48 h (100 = growth as untreated, 0 = no growth, -100 = all killed)
Settings in all cases: 10 µM
RPMI-8226 leukemia = test system: RPMI-8226 leukemia
OVCAR-8 ovarian = test system: OVCAR-8 ovarian
OVCAR-5 ovarian = test system: OVCAR-5 ovarian
OVCAR-4 ovarian = test system: OVCAR-4 ovarian
SK-OV-3 ovarian = test system: SK-OV-3 ovarian
IGROV1 ovarian = test system: IGROV1 ovarian
OVCAR-3 ovarian = test system: OVCAR-3 ovarian
HS 578T breast = test system: HS 578T breast
NCI/ADR-RES ovarian = test system: NCI/ADR-RES ovarian
T-47D breast = test system: T-47D breast
BT-549 breast = test system: BT-549 breast
MDA-MB-435 melanoma = test system: MDA-MB-435 melanoma
SW-620 colon = test system: SW-620 colon
MCF7 breast = test system: MCF7 breast
HCT-116 colon = test system: HCT-116 colon
KM12 colon = test system: KM12 colon
HCC-2998 colon = test system: HCC-2998 colon

Measured: growth

COc1ccc2c(c1)sc1nc(-c3ccccc3)c(-c3cccnc3)n12
inactive: RPMI-8226 leukemia 79% | OVCAR-8 ovarian 104% | OVCAR-5 ovarian 110% | OVCAR-4 ovarian 88.1% | SK-OV-3 ovarian 108% | IGROV1 ovarian 94.7% | OVCAR-3 ovarian 113% | HS 578T breast 99.7% | NCI/ADR-RES ovarian 96.4% | T-47D breast 93.3% | BT-549 breast 85.1% | MDA-MB-435 melanoma 99.4% | SW-620 colon 97.5% | MCF7 breast 102% | HCT-116 colon 78.5% | KM12 colon 106%

COc1cc(-c2nc(Nc3nc4ccccc4s3)[nH]c(=O)c2C#N)cc(OC)c1O
inactive: RPMI-8226 leukemia 89.9% | OVCAR-8 ovarian 99% | OVCAR-5 ovarian 109% | OVCAR-4 ovarian 109% | SK-OV-3 ovarian 108% | IGROV1 ovarian 128% | OVCAR-3 ovarian 104% | HS 578T breast 107% | NCI/ADR-RES ovarian 111% | T-47D breast 102% | BT-549 breast 98.1% | MDA-MB-435 melanoma 120% | SW-620 colon 110% | MCF7 breast 95.7% | HCT-116 colon 94.7% | HCC-2998 colon 104% | KM12 colon 114%

Cc1ccc(NC(=O)Nc2c(Cl)cccc2Cl)cn1
inactive: RPMI-8226 leukemia 62.9% | OVCAR-8 ovarian 111% | OVCAR-5 ovarian 119% | OVCAR-4 ovarian 135% | SK-OV-3 ovarian 116% | IGROV1 ovarian 85.9% | OVCAR-3 ovarian 106% | HS 578T breast 97.8% | NCI/ADR-RES ovarian 105% | T-47D breast 96.8% | BT-549 breast 118% | MDA-MB-435 melanoma 38.3% | SW-620 colon 127% | MCF7 breast 91.8% | HCT-116 colon 104% | HCC-2998 colon 104% | KM12 colon 105%

COc1ccc2c(c1)O/C(=C\c1ncc([N+](=O)[O-])n1C)C2=O
active: RPMI-8226 leukemia -1.22% | OVCAR-8 ovarian -20.8% | OVCAR-5 ovarian -14.7% | OVCAR-4 ovarian -11.6% | SK-OV-3 ovarian -15.9% | IGROV1 ovarian -25% | OVCAR-3 ovarian -24.8% | HS 578T breast -21.1% | NCI/ADR-RES ovarian 1.07% | BT-549 breast -36.8% | MDA-MB-435 melanoma -78.1% | SW-620 colon -20.8% | MCF7 breast 1.94% | HCT-116 colon 0.959% | HCC-2998 colon -58.8% | KM12 colon -37.7%
inactive: T-47D breast 76.5%

O=C1OCC2=C1C(c1cccc(Cl)c1)c1cc3c(cc1N2CCO)CCC3 (stereo unspecified)
inactive: RPMI-8226 leukemia 17.3% | OVCAR-5 ovarian 46.1% | OVCAR-4 ovarian 50.4% | SK-OV-3 ovarian 23.5% | IGROV1 ovarian 15.9% | T-47D breast 66.1% | SW-620 colon 16% | MCF7 breast 14.1%
active: OVCAR-8 ovarian 4.21% | OVCAR-3 ovarian -54.2% | HS 578T breast -1.05% | NCI/ADR-RES ovarian -23% | BT-549 breast 8.33% | MDA-MB-435 melanoma -49.5% | HCT-116 colon 2.02% | KM12 colon -47.4%

O=C(Nc1ccncc1)C(=O)c1cn(S(=O)(=O)c2cccc(Cl)c2)c2ccccc12
inactive: RPMI-8226 leukemia 47.2% | OVCAR-8 ovarian 76.2% | OVCAR-5 ovarian 107% | OVCAR-4 ovarian 74.8% | SK-OV-3 ovarian 96.6% | IGROV1 ovarian 52.7% | OVCAR-3 ovarian 45.7% | HS 578T breast 86.8% | NCI/ADR-RES ovarian 43.6% | T-47D breast 70% | BT-549 breast 49% | SW-620 colon 47% | MCF7 breast 29.3% | HCT-116 colon 24% | KM12 colon 51.5%
active: MDA-MB-435 melanoma 1.36%

COc1cc(Cl)cc(-c2nn(-c3cccc(NC(=O)c4ccc(Cl)c(Cl)c4)c3)cc2-c2ccncc2)c1
inactive: RPMI-8226 leukemia 46% | OVCAR-8 ovarian 58.4% | OVCAR-5 ovarian 79.2% | OVCAR-4 ovarian 58.6% | SK-OV-3 ovarian 80.1% | IGROV1 ovarian 71.6% | OVCAR-3 ovarian 53.4% | HS 578T breast 63.6% | NCI/ADR-RES ovarian 61.4% | T-47D breast 63.2% | BT-549 breast 85.2% | MDA-MB-435 melanoma 80.7% | SW-620 colon 84.2% | MCF7 breast 57.7% | HCC-2998 colon 77.8% | KM12 colon 62.3%

CC1(C)CCC(=NNC(N)=S)CC1
inactive: RPMI-8226 leukemia 103% | OVCAR-8 ovarian 100% | OVCAR-5 ovarian 109% | OVCAR-4 ovarian 112% | SK-OV-3 ovarian 117% | IGROV1 ovarian 116% | OVCAR-3 ovarian 112% | HS 578T breast 103% | NCI/ADR-RES ovarian 105% | T-47D breast 95.2% | BT-549 breast 125% | MDA-MB-435 melanoma 111% | SW-620 colon 105% | MCF7 breast 99.4% | HCC-2998 colon 101% | KM12 colon 105%

CC(=O)N1C/C(=C/c2ccc(Cl)cc2)C(=O)/C(=C/c2ccc(Cl)cc2)C1
active: RPMI-8226 leukemia -45.2% | OVCAR-8 ovarian 4.95% | SK-OV-3 ovarian -10.9% | IGROV1 ovarian -55.7% | OVCAR-3 ovarian -40.6% | BT-549 breast -27.2% | MDA-MB-435 melanoma -50.3% | SW-620 colon -62.4% | MCF7 breast -48.4% | HCC-2998 colon -85.1%
inactive: OVCAR-5 ovarian 18.2% | OVCAR-4 ovarian 10.9% | HS 578T breast 14.5% | NCI/ADR-RES ovarian 10.4% | T-47D breast 30.1%

CC1(C)Cc2c(sc3ncn4nc(-c5ccc(O)cc5)nc4c23)CO1
inactive: RPMI-8226 leukemia 57.7% | OVCAR-8 ovarian 58.5% | OVCAR-5 ovarian 86.6% | OVCAR-4 ovarian 64.1% | SK-OV-3 ovarian 79.8% | IGROV1 ovarian 75.5% | OVCAR-3 ovarian 86.5% | HS 578T breast 65.3% | NCI/ADR-RES ovarian 64.7% | T-47D breast 48.7% | BT-549 breast 65.1% | MDA-MB-435 melanoma 77.4% | SW-620 colon 94.5% | MCF7 breast 66.5% | HCC-2998 colon 118%

CC(C)(C)c1cc(Br)cc(C(C)(C)C)c1O
inactive: RPMI-8226 leukemia 93.9% | OVCAR-8 ovarian 103% | OVCAR-5 ovarian 111% | OVCAR-4 ovarian 112% | SK-OV-3 ovarian 101% | IGROV1 ovarian 115% | OVCAR-3 ovarian 108% | HS 578T breast 120% | NCI/ADR-RES ovarian 107% | T-47D breast 99.8% | BT-549 breast 111% | MDA-MB-435 melanoma 95.8% | SW-620 colon 112% | MCF7 breast 99% | HCT-116 colon 104% | HCC-2998 colon 103% | KM12 colon 105%

Cn1c([N+](=O)[O-])cnc1/C=C1\Oc2ccc(Cl)cc2C1=O
inactive: T-47D breast 78.1%
active: RPMI-8226 leukemia 0.916% | OVCAR-8 ovarian -17.3% | OVCAR-5 ovarian -20.4% | OVCAR-4 ovarian -4.09% | SK-OV-3 ovarian -10.2% | IGROV1 ovarian -19.3% | OVCAR-3 ovarian -26.8% | HS 578T breast -24.1% | NCI/ADR-RES ovarian 2.61% | BT-549 breast -35.7% | MDA-MB-435 melanoma -62.7% | SW-620 colon -61.6% | MCF7 breast 1.32% | HCT-116 colon -46.6% | HCC-2998 colon -58.6% | KM12 colon -37%

NC(=O)c1ccc(-c2cccc3c(=O)nc(N4CCOCC4)oc23)cc1
inactive: RPMI-8226 leukemia 104% | OVCAR-8 ovarian 101% | OVCAR-5 ovarian 96.8% | OVCAR-4 ovarian 90.5% | SK-OV-3 ovarian 103% | IGROV1 ovarian 103% | OVCAR-3 ovarian 99.4% | HS 578T breast 97.2% | NCI/ADR-RES ovarian 97.3% | T-47D breast 87.8% | BT-549 breast 98.1% | MDA-MB-435 melanoma 107% | SW-620 colon 104% | MCF7 breast 90.3% | HCT-116 colon 104% | HCC-2998 colon 101% | KM12 colon 97.6%

COc1cc(/C=C\c2cc(OC)c(OC)c(OC)c2)cc(NS(=O)(=O)c2ccc(Cl)cc2)c1OC
active: RPMI-8226 leukemia 9.59% | HS 578T breast 1.49% | MDA-MB-435 melanoma -39.1%
inactive: OVCAR-8 ovarian 17.1% | OVCAR-5 ovarian 45% | OVCAR-4 ovarian 58.4% | SK-OV-3 ovarian 28.2% | IGROV1 ovarian 46.8% | OVCAR-3 ovarian 10.3% | NCI/ADR-RES ovarian 12.8% | T-47D breast 55.3% | BT-549 breast 40.6% | SW-620 colon 30.4% | MCF7 breast 26.5% | HCT-116 colon 14.7% | HCC-2998 colon 18.6% | KM12 colon 25.1%

CC1CC(=O)OC(C)C1 (stereo unspecified)
inactive: RPMI-8226 leukemia 104% | OVCAR-8 ovarian 104% | OVCAR-5 ovarian 105% | OVCAR-4 ovarian 97.6% | SK-OV-3 ovarian 101% | IGROV1 ovarian 107% | OVCAR-3 ovarian 116% | HS 578T breast 112% | NCI/ADR-RES ovarian 112% | T-47D breast 107% | BT-549 breast 114% | MDA-MB-435 melanoma 96.7% | SW-620 colon 107% | MCF7 breast 91.1% | HCT-116 colon 104% | HCC-2998 colon 92.5% | KM12 colon 110%

O=C1OCC2=C1C(c1cccc(Cl)c1)c1cc3c(cc1N2CCO)OCO3 (stereo unspecified)
inactive: RPMI-8226 leukemia 22.4% | OVCAR-8 ovarian 25.1% | OVCAR-5 ovarian 31.2% | OVCAR-4 ovarian 64.5% | SK-OV-3 ovarian 19.4% | IGROV1 ovarian 44% | T-47D breast 62.6% | BT-549 breast 59.6% | SW-620 colon 21.3% | MCF7 breast 23.9% | HCT-116 colon 19%
active: OVCAR-3 ovarian -50.6% | HS 578T breast -5.17% | NCI/ADR-RES ovarian -11% | MDA-MB-435 melanoma -46.1% | KM12 colon 8.24%

CNc1ncc(-c2ccc(C(F)(F)F)cc2)c(NC2CCCCCC2)n1
inactive: RPMI-8226 leukemia 32.1% | OVCAR-8 ovarian 84.2% | OVCAR-5 ovarian 88.8% | OVCAR-4 ovarian 70.1% | SK-OV-3 ovarian 83% | IGROV1 ovarian 63.9% | OVCAR-3 ovarian 78.2% | HS 578T breast 99.6% | NCI/ADR-RES ovarian 65.2% | T-47D breast 45.8% | BT-549 breast 90.9% | MDA-MB-435 melanoma 89.8% | SW-620 colon 77.4% | MCF7 breast 67.6% | HCC-2998 colon 91.1% | KM12 colon 74.1%

COc1ccc(-c2nn(-c3cccc(NC(=O)c4ccc(N5CCOCC5)c(C(F)(F)F)c4)c3)cc2-c2ccncc2)cc1Cl
inactive: RPMI-8226 leukemia 14.6% | OVCAR-8 ovarian 55.3% | OVCAR-5 ovarian 73.1% | OVCAR-4 ovarian 92.3% | SK-OV-3 ovarian 83.5% | IGROV1 ovarian 94.3% | OVCAR-3 ovarian 83.3% | HS 578T breast 41.1% | NCI/ADR-RES ovarian 52.7% | T-47D breast 68.1% | BT-549 breast 67.9% | MDA-MB-435 melanoma 30% | SW-620 colon 83.3% | MCF7 breast 53% | HCT-116 colon 55.5% | HCC-2998 colon 67.6% | KM12 colon 43.7%

COc1cc2c(cc1OC)N(CCO)C1=C(C(=O)OC1)C2c1ccc(Cl)c(Cl)c1 (stereo unspecified)
inactive: RPMI-8226 leukemia 92.1% | OVCAR-8 ovarian 103% | OVCAR-5 ovarian 111% | OVCAR-4 ovarian 104% | SK-OV-3 ovarian 106% | IGROV1 ovarian 110% | OVCAR-3 ovarian 112% | HS 578T breast 103% | NCI/ADR-RES ovarian 104% | T-47D breast 88.3% | BT-549 breast 89.4% | MDA-MB-435 melanoma 101% | SW-620 colon 102% | MCF7 breast 95.8% | HCT-116 colon 97.7% | KM12 colon 102%
